This note sets out measurements from PubChem BioAssay (NCATS).

Test [1] in a line: Cell Viability - HepG2 (AID 433; calls by dose curve;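 note: potency is the fitted concentration of half-maximal effect; cells exposed to compound for 40 hours; potency for ATP loss meaning cytotoxicity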). As to conditions: qHTS. The method in brief:
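Read-out is luciferase-based quantitation of cellular ATP as a measure of viable HepG2 cells after 40 h treatment at 37 °C. Signal decrease is scaled between DMSO-only and 100 uM tamoxifen controls, with AC50 fitted by the Hill equation.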
For orientation: qHTS replaces the single test concentration by a dilution series.

The nature of test [2]: Cell Viability - Mesenchymal (AID 546).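 Note: cells exposed to compound for 40 hours before reading.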 As to conditions: mesenchymal cells viability, qHTS; activity change, negative = cytotoxicity: at 91.7 µM (top of the series). The method in brief: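 In this qHTS cytotoxicity format, glomerulus-derived human mesenchymal kidney cells received compound for 40 hr, then luciferase-based ATP quantitation. Concentration-response data were fitted with the Hill equation.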

Test [3] is described as follows: Cellular Toxicity (caspase-3) Jurkat (AID 655).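 Note: cells exposed to compound for 16 h at 37 °C before reading.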 As to conditions: Jurkat caspase-3 activation, luminescence; caspase-3 activation: at 92.2 µM (top of the series), DMSO = 0%, tamoxifen = 100%. The method in brief:
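5000 Jurkat cells/well; compound 16 hr, 37 °C; Caspase-Glo 3/7 added, 20 min RT; luminescence read. Norm: DMSO = 0%, tamoxifen 100 uM = 100%. AC50, Hill model.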

The nature of test [4]: Cell Viability - LYMP1-002 - Assay at 16 hr (AID 948).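 Note: 0% = DMSO alone and full effect = 92 µM tetraoctylammonium bromide.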 Particulars: LYMP1-002 lymphoblastoid cell viability; series mostly up to 92.2 µM. The method in brief:
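Seed 2500 LYMP1-002 cells per well in complete medium and hold 5 hr at 37 C. Add compound across a concentration series and incubate 16 hr at 37 C. Add CellTiter-Glo, wait 30 min at room temperature, read luminescence.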

Test [5] is described as follows: Cell Viability - LYMP2-003 (AID 965).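 Note: cells exposed to compounds for 24 h before reading; 0% = DMSO only and full effect = 92 µM tetraoctylammonium bromide; nearly all actives have a fitted effect of over 50% in size.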 As to conditions: LYMP2-003 lymphoblastoid cell viability; series mostly up to 92.2 µM. The method in brief:
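Seed 2500 lymphoblastoid cells/well; incubate 5 hr, 37 C; add compounds; incubate 24 hr, 37 C; add CellTiter-Glo, 30 min RT; read luminescence. AC50 from Hill fit.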

Test [6] in a line: Cell Viability - LYMP2-011 (AID 969).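 Note: 0% = DMSO only and full inhibition = 92 µM tetraoctylammonium bromide; nearly all actives have a fitted effect of over 60% in size.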 Particulars: LYMP2-011 lymphoblastoid cells viability; series mostly up to 92.2 µM. The method in brief:
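Cytotoxicity qHTS with ATP content as read-out: lymphoblastoid cells (2500/well) exposed to compound for 24 h at 37 C, then luciferase luminescence measured. Concentration-response data fitted with the standard Hill equation to give AC50.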

A short description of test [7]: Cell Viability - LYMP2-013 (AID 970).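 Note: 0% = DMSO only and full inhibition = tetraoctylammonium bromide control; nearly all actives have a fitted effect of over 55% in size.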 Particulars: LYMP2-013 lymphoblastoid cells viability; series mostly up to 92.2 µM. The method in brief:
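qHTS cytotoxicity: ATP-dependent luminescence (CellTiter-Glo, 30 min room temperature) read after 24 h compound exposure at 37 C of 2500 LYMP2-013 lymphoblastoid cells per well. Concentration-response fitted with Hill equation to give AC50.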

A short description of test [8]: Cell Viability - LYMP2-021 (AID 974). Note: % is set by controls: 0 for no effect and ±100 for the full control effect; nearly all actives have a fitted effect of over 55% in size. Particulars: LYMP2-021 lymphoblastoid cells viability; series mostly up to 92.2 µM. The method in brief: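 AC50 values come from Hill-equation fits to CellTiter-Glo luminescence (ATP content), read after 24 hour compound exposure at 37 C of 2500 LYMP2-021 lymphoblastoid cells/well; tetraoctylammonium bromide as positive control.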

The nature of test [9]: Cell Viability - LYMP2-002 (AID 977).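 Note: plate controls were DMSO only for no effect and 92 µM tetraoctylammonium bromide for full effect.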 As to conditions: LYMP2-002 lymphoblastoid cell viability, qHTS; series mostly up to 92.2 µM. The method in brief:
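In this qHTS viability screen, 2500 human lymphoblastoid cells per well receive compound for 24 hr at 37 C, and luciferase-based ATP luminescence gives the viability signal. Tetraoctylammonium bromide serves as positive control.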

Test [10] is described as follows: Cell Viability - LYMP2-008 (AID 980). Note: % is set by controls: 0 for no effect and ±100 for the full control effect; nearly all actives have a fitted effect of over 60% in size. Particulars: LYMP2-008 lymphoblastoid cell viability, qHTS; series mostly up to 92.2 µM. The method in brief: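 Cytotoxicity determined from ATP-dependent luciferase luminescence (CellTiter-Glo) following 24 h compound exposure of human lymphoblastoid LYMP2-008 cells at 37 C. Concentration-response data fitted to the Hill equation to give AC50.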

A short description of test [11]: Cell Viability - LYMP2-012 (AID 982).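 Note: cellular ATP by luciferase luminescence where a drop means cytotoxicity; cells exposed to compound for one day before reading; 0% = DMSO only and full loss = 92 µM tetraoctylammonium bromide; nearly all actives have a fitted effect of over 55% in size.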 Particulars: LYMP2-012 lymphoblastoid cell viability qHTS; series mostly up to 92.2 µM.
Test [12] in a line: Cell Viability - LYMP2-014 (AID 983).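 Note: plate controls were DMSO only for no effect and 92 µM tetraoctylammonium bromide for full effect; nearly all actives have a fitted effect of over 50% in size.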 As to conditions: LYMP2-014 lymphoblastoid cells, viability qHTS; series mostly up to 92.2 µM. The method in brief:
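Intracellular ATP loss, read by luciferase luminescence, measures acute cytotoxicity after 24 h compound exposure of lymphoblastoid LYMP2-014 cells (2500/well, 37 C). Concentration-response data fitted to the Hill equation for AC50.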

A short description of test [13]: Cell Viability - LYMP2-016 (AID 984). Note: % is set by controls: 0 for no effect and ±100 for the full control effect; nearly all actives have a fitted effect of over 55% in size. As to conditions: LYMP2-016 lymphoblastoid cell viability, qHTS; series mostly up to 92.2 µM. The method in brief:
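Cells were seeded at 2500 per well and rested 5 hr before a 24 hr compound exposure at 37 C. Viability was then gauged as cellular ATP by luciferase luminescence, with AC50 values fitted to the Hill equation.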

Test [14] can be described thus: Cell Viability - LYMP2-020 (AID 986). As to conditions: series mostly up to 92.2 µM. The method in brief:
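Cytotoxicity in qHTS format: luminescent ATP readout from CellTiter-Glo after 24 h compound exposure at 37 C in complete medium. LYMP2-020 lymphoblastoid cells were seeded at 2500/well; concentration-response data fitted to the Hill equation for AC50.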

A short description of test [15]: Cell Viability - LYMP2-024 (AID 988).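 Note: plate controls were DMSO only for no effect and 92 µM tetraoctylammonium bromide for full effect; nearly all actives have a fitted effect of over 60% in size.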 As to conditions: LYMP2-024 lymphoblastoid cell viability; series mostly up to 92.2 µM. The method in brief: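 Cytotoxicity was taken as a decrease in ATP (CellTiter-Glo luminescence) after 24 hr compound exposure at 37 C of LYMP2-024 lymphoblastoid cells, 2500 cells/well. Concentration-response data were fitted to the Hill equation to give AC50.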

A short description of test [16]: Cell Viability - LYMP2-026 (AID 989). Note: % is set by controls: 0 for no effect and ±100 for the full control effect; nearly all actives have a fitted effect of over 50% in size. Particulars: LYMP2-026 lymphoblastoid cell viability, qHTS; series mostly up to 92.2 µM. The method in brief:
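Cytotoxicity read as ATP-dependent luminescence (CellTiter-Glo, 30 min room temperature) after 24 h compound treatment at 37 C. LYMP2-026 lymphoblastoid line seeded at 2500 cells/well; AC50 derived by standard Hill equation.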

Test [17] can be described thus: Cell Viability - LYMP1-002 - Assay at 40 hr (AID 994).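 Note: 0% = DMSO only and full inhibition = 92 µM tetraoctylammonium bromide; nearly all actives have a fitted effect of over 60% in size.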 As to conditions: LYMP1-002 lymphoblastoid cell viability; series mostly up to 92.2 µM. The method in brief:
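Cytotoxicity was read as loss of cellular ATP (CellTiter-Glo luminescence) after 40 hr compound exposure at 37 C of 2500 LYMP1-002 lymphoblastoid cells per well. Concentration-response data were fitted with the standard Hill equation to give AC50.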

A short description of test [18]: qHTS assay for small molecule antagonists of retinoid X receptor alpha signaling (AID 588546; active = well fitted inhibition curve with a large enough effect in the signal ratio, with a control signal flat, not every such curve was filed as active; the % refers to the signal ratio;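 note: cells stimulated with 9-cis-retinoic acid as agonist; % is set by controls: 0 for no effect and ±100 for the full control effect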). Particulars: HEK293T RXRa-UAS-bla, beta-lactamase ratio, antagonist mode; measured here: W530 green channel, cytotoxicity proxy. The method in brief:
(§1)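 Beta-lactamase reporter inhibition, read as CCF4 fluorescence ratio (ex 405, em 460/530 nm) after 2 h at RT. HEK293T UAS-bla cells, 2500/well, were stimulated with 9-cis-RA at 500 or 100 nM final alongside test compound for 18 h at 37 C.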

The target of test [19] is Retinoic acid receptor RXR-alpha (Homo sapiens) (UniProt P19793). The description is as above. As to conditions: HEK293T RXRa-UAS-bla, beta-lactamase ratio, antagonist mode. The method in brief:
as §1

The nature of test [20]: qHTS assay for environmental chemicals that activate the Aryl hydrocarbon Receptor (AhR) signaling pathway (AID 651777). Note: % of control where 0% means no effect; nearly all actives have a fitted effect of over 15% in size. Particulars: 1A2-DRE human hepatoma cells, luciferase, 24 h; activation: stronger effect = higher value. The method in brief: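 Measured luciferase activity, read 30 min after One-Glo addition at room temperature, from human hepatoma cells bearing a dioxin response element–CYP1A2 promoter reporter and exposed to compound for 24 hr at 37 C.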

Inconclusive results are not listed. The source made the active and inactive calls. Unless noted, calls come from the whole dose curve; as a rule, active = well fitted curve in the direction sought with a large enough effect; inconclusive = small, poorly fitted or top-dose-only effect, or another doubt; inactive = no such curve, though single readings can be large; an effect the other way counts as inactive or inconclusive.

Chain of Retinoic acid receptor RXR-alpha (Homo sapiens) (P19793 whole entry, looked up): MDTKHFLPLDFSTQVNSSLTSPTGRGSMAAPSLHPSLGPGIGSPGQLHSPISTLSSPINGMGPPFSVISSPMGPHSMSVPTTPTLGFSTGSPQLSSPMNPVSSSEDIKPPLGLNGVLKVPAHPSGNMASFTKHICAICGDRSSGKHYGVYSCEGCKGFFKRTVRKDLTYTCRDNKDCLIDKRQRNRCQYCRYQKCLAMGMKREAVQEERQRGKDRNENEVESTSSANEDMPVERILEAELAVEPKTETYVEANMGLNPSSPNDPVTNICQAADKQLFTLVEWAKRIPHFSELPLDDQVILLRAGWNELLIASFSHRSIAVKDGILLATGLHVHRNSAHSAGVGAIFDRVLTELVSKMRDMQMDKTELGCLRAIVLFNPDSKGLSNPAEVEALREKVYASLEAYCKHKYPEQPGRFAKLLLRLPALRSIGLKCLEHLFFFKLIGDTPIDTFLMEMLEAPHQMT

Turning to `CCCCCCc1ccc(-c2ccc(C#N)cc2)cc1`, in test [1], the Potency is > 92 µM (inactive). The Potency result in test [2], in test [3], in test [4], in test [5], in test [6] and in test [7] was “inactive” in each case. Moreover, the Potency result in test [8], in test [9], in [10], in test [11], in [12] and in test [13] was “inactive” each time. In addition, the Potency result in test [14], in test [15], in test [16] and in test [17] was “inactive” in each case. For the same molecule, the max response in [18] was -7.3%; in test [19] it was -14.6% (inactive).

As for `CC(C)S`, the Potency in [1] was > 92 µM (inactive). Also, the Potency entry in test [2], in test [3], in test [4], in test [5], in [6] and in test [7] was “inactive” each time. The Potency result in test [8], in test [9], in [10], in test [11], in test [12] and in [13] was “inactive” each time. Also, the Potency result in [14], in test [15], in test [16] and in test [17] was “inactive” each time. Also, the max response in test [18] was 0.793%; in test [19] it was 1.63% (inactive). For the same molecule, the activation in test [20] is -2.58% (inactive).

Regarding `C[Si](C)(C)Cl`, in test [1], the Potency is > 92 µM (inactive). Moreover, the Potency entry in test [2], in [3], in test [4], in test [5], in test [6] and in test [7] was “inactive” in each case. The Potency result in test [8], in test [9], in test [10], in test [11], in test [12] and in test [13] was “inactive” each time. Besides, the Potency entry in test [14], in [15], in test [16] and in test [17] was “inactive” in each case. Moreover, the max response was 3.42% in [18] and 16.7% (inactive) in test [19]. The activation in [20] was 1.28% (inactive).

As for `Cc1ccc2ccc3cccc4ccc1c2c34`, the Potency in test [1] is > 92 µM (inactive). The Potency entry in test [2], in test [3], in test [4], in test [5], in test [6] and in [7] was “inactive” throughout. Besides, the Potency result in test [8], in test [9], in test [10], in test [11], in test [12] and in [13] was “inactive” in each case. In addition, the Potency entry in [14], in test [15], in [16] and in test [17] was “inactive” in each case. Moreover, the max response is -6.82% in test [18] and -1.11% (inactive) in [19]. Also, the activation in [20] is 5.12% (inactive).

For the molecule `CCCCCCCCC1CO1` (centres undefined), in test [1], the Potency was > 92 µM (inactive). Further, the Potency entry in test [2], in test [3], in [4], in [5], in test [6] and in test [7] was “inactive” in each case. In addition, the Potency result in test [8], in [9], in [10], in [11], in test [12] and in test [13] was “inactive” each time. The Potency result in test [14], in test [15], in test [16] and in test [17] was “inactive” in each case. In addition, the max response was -6.6% in [18] and -3.61% (inactive) in [19]. For the same molecule, in test [20], the activation is 0.826% (inactive).

Turning to `c1cc2c3c(c1)ccc1cccc(c13)C2`, the Potency in test [1] is > 92 µM (inactive). For the same molecule, the Potency entry in test [2], in test [3], in test [4], in test [5], in [6] and in test [7] was “inactive” throughout. Moreover, the Potency entry in test [8], in [9], in test [10], in [11], in test [12] and in test [13] was “inactive” throughout. Besides, the Potency entry in test [14], in [15], in [16] and in test [17] was “inactive” each time. Also, the max response in test [18] was -1.55%; in test [19] it was -11.6% (inactive). The activation in test [20] is -0.581% (inactive).

As for `CC(C)OCC1CO1` (centres undefined), the Potency in test [1] is > 92 µM (inactive). For the same molecule, the Potency result in test [2], in test [3], in [4], in [5], in test [6] and in test [7] was “inactive” in each case. Further, the Potency entry in [8], in test [9], in [10], in test [11], in test [12] and in [13] was “inactive” in each case. The Potency result in test [14], in test [15], in test [16] and in [17] was “inactive” throughout. The max response in test [18] was -11.4%; in test [19], 1.98% (inactive). Besides, the activation in [20] is 0.457% (inactive).
